Results filed as inconclusive are left out. Entries that show only a call come without a potency. A number with no mark means an inactive call. Activity calls are given as the source filed them. The call rests on the fitted dose curve; in most records, active means well fitted curve in the direction sought with a large enough effect; inconclusive means small, poorly fitted or top-dose-only effect, or another doubt; inactive means no such curve, though single readings can be large; an effect the other way counts as inactive or inconclusive. Square brackets hold non-standard residues; d marks the D form. Peptide text beside a SMILES is read from it. ξ: configuration not given here. ξLac(3-iPr) = CC(C)CC(O)C(=O)O; NMeV = CN[CH](C(=O)O)C(C)C; NMeA = CN[CH](C)C(=O)O; βAla = NCCC(=O)O
What was measured:
[1] = biological target: Cellular tumor antigen p53 (Homo sapiens) (UniProt P04637); test: Primary qHTS for small molecule compounds that upregulate eGFP-tagged delta133p53alpha (in N-terminal) cells. (AID 2060322); conditions: NCI-H358 eGFP-delta133p53alpha fluorescence, 24 h; activation: active compounds read high; further: nearly all actives have a fitted effect of over 75% in size; further: potency means the concentration at half of the fitted maximal effect;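 on activation: cells pre-induced with doxycycline then dosed without doxycycline; series mostly up to about 56 µM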
In short: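 NCI-H358 cells pre-induced 24 h with 10 ng/ml doxycycline for eGFP-delta133p53alpha, plated dox-free and exposed 24 h at 37C to titrated compounds. Fixed, Hoechst-stained; gated GFP peak intensity by laser scanning cytometry, normalized to DMSO (0%) and 57.5 uM 5-azacytidine (100%).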

[2] = biological target: Aldehyde dehydrogenase, mitochondrial (Homo sapiens) (UniProt P05091); test: qHTS for Inhibitors of the Aldehyde Dehydrogenase Family (ALDH2) Primary screen (AID 2061308); further: nearly all actives have a fitted effect of over 55% in size
[3] = biological target: Retinaldehyde dehydrogenase 3 (Homo sapiens) (UniProt P47895); test: qHTS for Inhibitors of the Aldehyde Dehydrogenase Family (ALDH1A3) Primary screen (AID 2061315)

Chain of Cellular tumor antigen p53 (Homo sapiens) (P04637 whole entry, looked up): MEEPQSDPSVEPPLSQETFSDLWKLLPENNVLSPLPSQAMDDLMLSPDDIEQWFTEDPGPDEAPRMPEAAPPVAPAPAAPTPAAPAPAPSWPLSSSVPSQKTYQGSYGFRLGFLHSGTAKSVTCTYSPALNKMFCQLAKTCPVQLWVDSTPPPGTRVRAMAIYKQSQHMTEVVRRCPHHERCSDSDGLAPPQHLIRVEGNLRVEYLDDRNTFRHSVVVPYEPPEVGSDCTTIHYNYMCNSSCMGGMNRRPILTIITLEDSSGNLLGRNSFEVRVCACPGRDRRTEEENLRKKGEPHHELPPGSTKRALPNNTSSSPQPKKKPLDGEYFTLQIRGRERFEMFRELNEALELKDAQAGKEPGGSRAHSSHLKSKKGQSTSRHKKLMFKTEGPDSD

With `OCc1nnc2n1-c1ccc(Cl)cc1C(c1ccccc1Cl)=NC2` the activation [1] was -3.67%, the Potency [2] was “inactive” and the Potency [3] was “inactive”.
In the case of `Cc1ccccc1C1=CCN(C)CC1`, the activation [1] is reported as 1.67%, the Potency [2] is reported as “inactive” and the Potency [3] is reported as “inactive”.
For `COC1CC(O[C@H]2CC[C@@]3(C)C(=CCC4C3C(O)[C@@H](O)[C@]3(C)[C@@H](C(C)=O)CC[C@]43O)C2)OC(C)C1OC1CC(OC)C(OC2OC(C)C(O)C(O)C2O)C(C)O1` (some centres not stated), the activation [1] was -14.5%, the Potency [2] was “inactive” and the Potency [3] was “inactive”.
`O=C(O)CCCCCCNC1c2ccccc2CCc2ccccc21` was tested, and the activation [1] was 5.67%, the Potency [2] was “inactive” and the Potency [3] was “inactive”.
For `C=C1C[C@]2(O)[C@@]3(C)CCC(=O)C(C)(C)C3=C(O)C(=O)[C@@]2(C)[C@@H]2C(=O)O[C@@](C)(C(=O)OC)C(=O)[C@@]12C`, the activation [1] was -4.58%, the Potency [2] was “inactive” and the Potency [3] was “inactive”.
With `C[C@]12CC[C@H](O[C@@H]3O[C@H](CO)[C@@H](O)[C@H](O)[C@H]3O[C@@H]3O[C@H](CO)[C@@H](O)[C@H](O)[C@H]3O)CC1=CC[C@@H]1[C@@H]2CC[C@]2(C)[C@@H](C3=CC(=O)OC3)CC[C@]12O` the activation [1] was 8.93%, the Potency [2] was “inactive” and the Potency [3] was “inactive”.
With `CO[C@H]1C[C@H](O[C@H]2CC[C@]3(C=O)[C@H]4CC[C@]5(C)[C@@H](C6=CC(=O)OC6)CC[C@]5(O)[C@@H]4CC[C@]3(O)C2)O[C@H](C)[C@H]1O` the activation [1] was -29.8%, the Potency [2] was “inactive” and the Potency [3] was “inactive”.
`CC1C/C=C/C(O)C(O)CC/C=C/c2cc(O)cc(O)c2C(=O)O1` (configuration not stated) was tested, and the activation [1] was -10.7%, the Potency [2] was “inactive” and the Potency [3] was “inactive”.
For `CCC(C)(OC(C)=O)C(=O)O[C@H]1[C@H](OC(C)=O)C[C@@H]2[C@@](C)([C@@H]3C[C@H]4C=CO[C@H]4O3)[C@H](C)C[C@H](OC(C)=O)[C@@]2(COC(C)=O)[C@@]12CO2` (some centres not stated), the activation [1] was -3.82%, the Potency [2] was “inactive” and the Potency [3] was “inactive”.
`CCCN(CCC)CCc1ccc(OC)c(OCCc2ccccc2)c1` was tested, and the activation [1] was -1%, the Potency [2] was “inactive” and the Potency [3] was “inactive”.
`C[C@@H]1CCC2[C@@H](C)C(=O)OC3O[C@@]4(C)CCC1[C@]32OO4` (some centres not stated) was tested, and the activation [1] was 37.5%, the Potency [2] was “inactive” and the Potency [3] was “inactive”.
For `CN1CCN(c2nc3ccccc3nc2Cl)CC1`, the activation [1] was 1%, the Potency [2] was “inactive” and the Potency [3] was “inactive”.
`C=C[C@H]1[C@H](O[C@@H]2O[C@H](CO)[C@@H](O)[C@H](O)[C@H]2O)OC=C2C(=O)OCC[C@H]21` was tested, and the activation [1] was 6.11%, the Potency [2] was “inactive” and the Potency [3] was “inactive”.
For `CC(C)(O)[C@H]1O[C@H]2CC[C@@]3(C)[C@@](O)(CC[C@H]4Cc5c([nH]c6ccccc56)[C@@]43C)C2=CC1=O`, the activation [1] was 3.82%, the Potency [2] was “inactive” and the Potency [3] was “inactive”.
In the case of `CO[C@H]1C[C@H](O[C@H]2CC[C@@]3(C)C(=CCC4C3CC[C@]3(C)[C@@H](C5=CC(=O)OC5)CC[C@]43O)C2)O[C@@H](C)[C@@H]1O[C@@H]1O[C@H](CO[C@@H]2O[C@H](CO)[C@@H](O)[C@H](O)[C@H]2O)[C@@H](O)[C@H](O)[C@H]1O` (some centres not stated), the activation [1] is reported as 0%, the Potency [2] is reported as “inactive” and the Potency [3] is reported as “inactive”.
In the case of `C[C@]12CC[C@H](O)C[C@@H]1CC[C@@H]1[C@@H]2CC[C@]2(C)[C@@H](C3=CC(=O)OC3)CC[C@]12O`, the activation [1] is reported as 7.63%, the Potency [2] is reported as “inactive” and the Potency [3] is reported as “inactive”.
For `C=C1C(=O)OC2/C=C(\COO)CC/C=C(\COC(C)=O)CC(OC(=O)C(C)CC)C12` (configuration not stated), the Potency [1] was 9.28 µM (active), the Potency [2] was “inactive” and the Potency [3] was “inactive”.
In the case of `COC1=CC(=O)O[C@@H](CCc2ccccc2)C1`, the activation [1] is reported as -13.4%, the Potency [2] is reported as “inactive” and the Potency [3] is reported as “inactive”.
In the case of `COC(=O)C1(C)CCC(O)C2(C)c3cc(O)c(C(C)C)cc3C(O)C(OC(C)=O)C12` (configuration not stated), the activation [1] is reported as -2.68%, the Potency [2] is reported as “inactive” and the Potency [3] is reported as “inactive”.
With `C=C1C(=O)CC2OC2(C)CC2OC(=O)C(=C)C2C(O)C1OC(=O)/C(C)=C\C` (configuration not stated) the Potency [1] was 18.6 µM (active), the Potency [2] was “inactive” and the Potency [3] was “inactive”.
`CC(C)=C1CC[C@]23CO[C@H](C2)[C@@](O)(C(=O)O)CCC13` (some centres not stated) was tested, and the activation [1] was -4.58%, the Potency [2] was “inactive” and the Potency [3] was “inactive”.
`CN1C(=O)N(c2ccc(C#N)c(C(F)(F)F)c2)C(=O)[C@@]1(CO)c1ccccc1` was tested, and the activation [1] was -3.67%, the Potency [2] was “inactive” and the Potency [3] was “inactive”.
With `C=C1C2(C)CC3C(C)(O)C4=CC(=O)OC(C)(C)C4=CCC3(C)C13C(=O)OC(C)C3(O)C2=O` (configuration not stated) the activation [1] was -0.763%, the Potency [2] was “inactive” and the Potency [3] was “inactive”.
In the case of `COc1ccsc1CNCC[C@@]1(c2ccccn2)CCOC2(CCCC2)C1`, the activation [1] is reported as -0.333%, the Potency [2] is reported as “inactive” and the Potency [3] is reported as “inactive”.
`CCC(C)C1NC(=O)C2CCCN2C(=O)C(CC(C)C)OC(=O)CCNC(=O)C(C)N(C)C(=O)C(C(C)C)N(C)C1=O` (configuration not stated) (cyclo([ξLac(3-iPr)]PI[NMeV][NMeA][βAla]); configuration not given here) was tested, and the activation [1] was -7.14%, the Potency [2] was “inactive” and the Potency [3] was “inactive”.
In the case of `CCOP(=O)(OCC)Oc1ccc2c(C)cc(=O)oc2c1`, the activation [1] is reported as 6.33%, the Potency [2] is reported as “inactive” and the Potency [3] is reported as “inactive”.
In the case of `CC(=O)OC[C@]12[C@H](OC(C)=O)C(=O)[C@@H]3[C@@H](O)[C@@]14O[C@@]3(C)COC(=O)c1cccnc1[C@@H](C)[C@H](C)C(=O)O[C@@H]([C@H](OC(C)=O)[C@@H]2OC(C)=O)[C@]4(C)O`, the activation [1] is reported as 21.4%, the Potency [2] is reported as “inactive” and the Potency [3] is reported as “inactive”.
`COC1C(O)C(C)OC(OC2C(CO)O[C@@H](O[C@@H]3CC4CCC5C(CC[C@]6(C)[C@@H](C7=CC(=O)OC7)CC[C@]56O)[C@@]4(C)[C@H](O)C3)C(O)C2O)C1O` (some centres not stated) was tested, and the Potency [1] was 5 µM (active), the Potency [2] was “inactive” and the Potency [3] was “inactive”.
`CC(=O)OC[C@]12C[C@H](OC(=O)CC(C)C)C(C)=C[C@H]1O[C@@H]1[C@H](O)[C@@H](OC(C)=O)[C@@]2(C)[C@@]12CO2` was tested, and the Potency [1] was 0.0828 µM (active), the Potency [2] was “inactive” and the Potency [3] was “inactive”.
